Screening data: PubChem BioAssay, several laboratories
The list is not random: actives were taken first. Their share in the collection is about 2.1%.
aSyn UTR inh = 5' untranslated region of α-synuclein, MLPCN primary screen; alpha-synuclein 5'UTR reporter, inhibitor activity; inhibition, % (tested at 7.5 µM); 300,000 tested, 0.82% active; AID 1813; in the data active = inhibition above about 60%;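 note: H4 neuroglioblastoma cells stably carrying SNCA 5'UTR luciferase fusion; 0% = DMSO wells and 100% = positive control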
BaF3 parental = reduces parental Ba/F3 cell viability, JAK2V617F counter-screen. 220,000 tested, 1.1% active. AID 1486. CellTiter-Glo ATP luminescence. inhibition, % at 5.6 µM;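 active = inhibition above a per-campaign cutoff, the mean inhibition of all tested compounds plus 3 SD, cut at about 27% in these data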;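 note: 0% = DMSO wells and 100% = JAK Inhibitor I control wells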
IEC-6 tox = counter-screen for KLF5 inhibitors: cytotoxicity in IEC-6 cells; IEC-6 cytotoxicity, luminescence viability; inhibition, % at 5 µM; 290,000 tested, 0.78% active; in the data active = inhibition above about 22%;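 note: 0% = plate median of test compound wells and 100% = cytotoxic reference compound wells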
KLF5 inhibitor = suppresses KLF5 promoter-driven expression | AID 1700 | 290,000 tested, 0.23% active | inhibition, % at 5 µM | DLD-1 KLF5 promoter-luciferase reporter, luminescence;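 active = inhibition above a per-plate limit of that plate's mean compound inhibition plus 3 SD, cut at about 60% in these data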;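 note: 0% = DMSO wells and 100% = LY294002 at 200 µM; higher means less KLF5 promoter-driven luciferase light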
Ba/F3 V617F tox = lowers viability of Ba/F3 cells expressing EpoR and JAK2V617F; ATP luminescence; inhibition, % at 5.6 µM; 220,000 tested, 1.1% active;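 active = inhibition above the campaign mean plus 3 SD over all tested compounds, cut at about 24% in these data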;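 note: cytokine-independent growth of Ba/F3 cells driven by EpoR plus mutant JAK2; 0% = DMSO-treated cells and 100% = JAK inhibitor I control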
APP transl inh = APP translation inhibition; SH-SY5Y APP 5'UTR-luciferase reporter, luminescence; inhibition, % at 2 µM; 190,000 tested, 0.82% active; AID 1285;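 active = inhibition above a set limit, derived from the sample mean plus 3 SD, cut at about 45% in these data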
Active calls of the source: *; / = not tested or not shown; ! = a repeat was not active.

SMILES	aSyn UTR inh	BaF3 parental	IEC-6 tox	KLF5 inhibitor	Ba/F3 V617F tox	APP transl inh
CSc1ncccc1C(=O)NCC(c1cccs1)N1CCOCC1 (configuration not stated)	-4	/	/	/	/	/
Cn1cc(Br)c(C(=O)NNC(=O)Nc2ccccc2C(F)(F)F)n1	-16	-1	2	-4	0	3
COc1cc(C2C(C#N)=C(N)Oc3cc(N)ccc32)cc(OC)c1OC (configuration not stated)	/	3	-1	7	-4	95*
CCOc1cc(C(=O)N/N=C/C(Br)=C/c2ccccc2)cc(OCC)c1OCC	104*	2	7	-26	-4	90*
CCNc1nc2c(c(=O)n(C)c(=O)n2C)n1Cc1ccc(Cl)cc1	-11	/	-3	1	/	/
CCOC(=O)Cn1nnnc1CN(Cc1cccs1)Cc1cc2cc(C)ccc2[nH]c1=O	23	2	-7	7	-1	62*
COc1ccc(S(=O)(=O)N2CCN(C(=O)c3cc(-c4ccc(C)cc4)n[nH]3)CC2)cc1	6	/	-4	-5	/	/
CCc1ccccc1NC(=O)c1ccc2c(O)c(S(=O)(=O)c3ccc(OC)cc3)c(=O)[nH]c2c1	-1	/	-6	-1	/	/
Nc1nc2ccccc2n1/N=C/c1cccnc1	-38	2	2	0	-4	-18
Cc1onc(-c2c(Cl)cccc2Cl)c1C(=O)Nc1nc(C(C)(C)C)cs1	80*	2	7	15	3	/
Cc1cccc(C)c1NC(=O)N1CCC(C(=O)c2ccc(F)cc2)CC1	12	/	1	7	/	/
COc1ccc(C2CC(C(F)(F)F)n3nc(C(=O)NCc4c(C)nn(C)c4C)c(Cl)c3N2)cc1 (configuration not stated)	-13	44*	5	-19	36*	-11
CN(C)c1ccc(/C=C(/NC(=O)c2ccccc2Cl)C(=O)NCCN2CCOCC2)cc1	1	/	-6	-17	/	/
COc1ccc(Nc2cc(C)nc3ncnn23)c(OC)c1	1	-2	2	-2	-4	-4
CCOC(=O)N1CCN(C(=O)COC(=O)Cc2ccc(Cl)cc2)CC1	8	/	-2	-6	/	/
Cc1cc(C)n(-c2nc3c(c(=O)[nH]c(=O)n3C)n2CC(O)COc2ccc(Cl)cc2Cl)n1 (configuration not stated)	73*	4	2	-19	-4	-3
COc1ccc(CCNC(=O)CSc2nnnn2-c2ccccc2)cc1	-15	-2	-4	-15	-4	48*
Nc1ccc(C(=O)N/N=C/c2cn(Cc3ccc(F)cc3)c3ccccc23)cc1	64*	/	13	-42	/	/
CC[C@H](C)C(=O)O[C@H]1CCC=C2C=C[C@H](C)[C@H](CC[C@@H]3C[C@@H](O)CC(=O)O3)[C@H]21	40	27*!	3	16	62*	5
Nc1ccc(Br)c2cccnc12	-16	9	11	15	-3	6
Cc1nn(Cc2ccc(C(=O)Nc3nccs3)cc2)c(C)c1Cl	40	43*	13	56	39*	1
Cc1sc2ncnc(N3CCN(CCOc4ccc(Cl)cc4)CC3)c2c1C	-40	31*	6	-6	11	3
CSc1ccccc1NC(=O)C1=COCCO1	9	/	3	-5	/	/
CCOc1ccccc1N=NC1C(=O)N(C(N)=S)N=C1C (configuration not stated)	-16	/	-1	-5	/	/
Cc1ccnc(NC(=O)c2cc3ccccc3o2)c1	97*	/	/	/	/	/
SMILES	aSyn UTR inh	BaF3 parental	IEC-6 tox	KLF5 inhibitor	Ba/F3 V617F tox	APP transl inh
O=C(Cc1cccs1)N/N=C/c1ccccc1	-19	0	-2	-21	-4	/
CCN(CC)CCNC(=O)c1ccc(Cl)c(S(=O)(=O)Nc2ccc(Cl)cc2)c1	11	7	1	-10	2	60*
O=C(/C=C/c1ccccc1)Nc1cc(NC(=O)/C=C/c2ccccc2)cc(C(=O)O)c1	-21	/	-4	-4	/	/
CC1CCN(C2=C(NS(=O)(=O)c3ccccc3)C(=O)c3ccccc3C2=O)CC1	-9	-2	-3	-56	1	/
N=c1c2c(n(Cc3ccc(Cl)cc3)c3c1CCC3)CCC2	54	73*	6	38	95*	-2
COc1ccc(Br)cc1/C=N/NC(=O)c1ccco1	-1	3	2	17	3	-10
O=C(Nc1nc2ccccc2n1CCN1CCOCC1)c1ccccc1	-6	/	-2	-15	/	/
Cc1cc(=O)oc2cc(OCC(=O)Nc3nccs3)ccc12	-51	/	-1	-114	/	/
CCCOc1ccc(C(=O)NNC(=S)NC(C)=O)cc1	68*	4	6	0	3	-4
Cc1cccc(NC(=O)[C@H](Cc2c[nH]c3ccccc23)NC(=O)[C@@H]2Cc3ccccc3CN2)c1	32	/	-2	20	/	/
CCCCC(CCC(=O)Nc1ccn(-c2ccccc2)n1)C(=O)O (configuration not stated)	-2	63*	8	10	-3	/
CC(=O)Nc1ccc(S(=O)(=O)N(C)CCOCc2ccccc2)cc1	14	43*	3	4	6	2
c1ccc2c(NCCCN3CCOCC3)c3ccccc3nc2c1	/	3	5	-29	-5	63*
Cc1cc[n+](C2=C([O-])c3ccccc3C(=O)/C2=N\S(=O)(=O)c2cccs2)cc1C	74*	7	-8	-16	2	-7
CC(=O)CSc1ncnc2nc[nH]c12	-2	33*	13	-18	25*	4
CCCn1c(-c2ccc(OC)cc2)nc2ccccc21	-5	52*	3	-3	40*	-16
CN1CCc2c(sc3c2C(=O)NC(c2cn(Cc4ccccc4)c4ccccc24)N3)C1 (configuration not stated)	64*	5	5	1	4	16
O=S(=O)(O)c1cccc2c(N=Nc3ccc(O)c4ncccc34)cccc12	9	/	-6	-20	/	/
Oc1ccccc1/C=N/Nc1ccnc(SCc2ccccc2)n1	/	8	8	-18	2	56*
CCC(C(=O)NCc1ccco1)n1nc(C)c2c(C)n(-c3ccccc3)nc2c1=O (configuration not stated)	-27	/	4	-21	/	/
O=C(COc1ccc(/C=N/NC(=O)c2cc3ccccc3o2)cc1Cl)Nc1ccccc1	101*	3	-5	-29	-2	-32
COc1ccc(N=C2S/C(=C\c3ccc(Cl)c([N+](=O)[O-])c3)C(=O)N2CCN(C)C)cc1	81*	/	18	-39	/	/
COc1ccc(CC(C)CC(=O)Nc2ccc(OC)cc2)cc1 (configuration not stated)	3	/	-2	-23	/	/
